# The campaign covered roughly 290,000 compounds. About 3,000 (1%) were called active. For the sample, actives were picked, then their nearest neighbours and some compounds at random. Values without a mark were called inactive. Cut-off read from the data, not from the text of the source: active = inhibition mostly above about 36% (no sharp cut-off); inactive = mostly below about 34%.
# Experiment: inhibition of NOD1-driven NF-kB reporter – cell-based, luminescence, uHTS, primary screen (AID 1578);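 note: HEK-293T reporter cells stimulated with the NOD1 agonist gamma-tri-DAP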
# Conditions: NOD1-driven NF-kB luciferase reporter cells, at 4 µM, hits give high values
row,Structure (SMILES),inhibition
1,COc1ccc(C(=O)n2cnc3ccccc32)cc1,-10.8%
2,Cc1c(CCO)c(=O)[nH]n1S(=O)(=O)c1ccc(F)cc1,-15.6%
3,C[n+]1c(/C=C/c2ccc(O)cc2)ccc2ccccc21,-15.4%
4,ClC(/C=N/n1cnnc1)=C/c1ccccc1,1.7%
5,CC1CCCC(NC(=O)Cc2ccc(Br)cc2)C1C (stereo unspecified),-21.4%
6,Cn1c(Cc2ccccc2)nnc1SCC(=O)N1CCN(c2ccccc2)CC1,-14.3%
7,Cc1cc(-c2ccc(C)c(S(=O)(=O)NCCCN3CCN(c4ccccc4)CC3)c2)on1,17.3%
8,OCCN(CCO)CC(O)CN1c2ccccc2Sc2ccccc21 (stereo unspecified),2.7%
9,COc1cccc(OCc2cc(C(=O)N3CCC(c4ccncc4)CC3)no2)c1,26.7%
10,N#C/C(=C/c1cccc([N+](=O)[O-])c1)c1nnc2n1CCCCC2,-32.4%
11,c1ccc(CNc2ncnc3sccc23)cc1,31.8%
12,CCOC(=O)c1c(C)[nH]c(C(=O)C(C)Cl)c1C (stereo unspecified),58.6% (active)
13,Cc1ccc(C(O)c2nc3ccccc3n2C)cc1 (stereo unspecified),-7.9%
14,COc1ccc(C(=O)NCCNc2ccc([N+](=O)[O-])cc2)cc1,-51.3%
15,Nc1ccccc1C#Cc1ccccc1,-30.1%
16,O=Cc1cn(CCC(=O)O)nc1-c1cccc(Br)c1,-28.9%
17,COc1cccc(C(=O)N2CCN(C(=O)C3CC3)CC2)c1,-26.7%
18,Cc1ccc(C)c(NC(=O)COC(=O)c2cccc3c2C(=O)c2ccccc2C3=O)c1,16.2%
19,CC1=CC(C)(C)N(C(=O)CN2C(=O)CCC2=O)c2ccc(C)cc21,-11.3%
20,Cc1nc(N2CCN(c3ccccn3)CC2)c2c(C)c(C(=O)Nc3ccc(F)cc3Cl)sc2n1,6.8%
21,CCOC(=O)c1cnc(SCC(=O)Nc2ccc(N3CCOCC3)cc2)nc1N,-15%
22,CC1Cc2cc(S(=O)(=O)NCc3ccccc3)ccc2N1C(=O)C1CC1 (stereo unspecified),-4.7%
23,C=CCN(CC=C)C(=S)NC(=O)c1ccc(OC)c(Br)c1,30.4%

row,Structure (SMILES),inhibition
1,O=C(C(=O)N1CCOCC1)c1cn(CCOc2ccccc2)c2ccccc12,1%
2,CC(C)N(c1ccccc1)c1ccc(NC(=O)CCl)cc1,95.4% (active)
3,CN(C)S(=O)(=O)c1ccc(-c2csc(N/N=C/c3ccc(O)cc3)n2)cc1,12.3%
4,COc1ccc(C2C(C(=O)c3sc(C)nc3C)=C(O)C(=O)N2CCN(C)C)cc1 (stereo unspecified),-18.4%
5,COc1ccc(/C=C2/Sc3ccc(C(=O)NCCCN4CCOCC4)cc3NC2=O)cc1OC,29.5%
6,O=C1NC(=S)S/C1=C\c1ccc(SCc2ccccc2)o1,91.8% (active)
7,CC1=NN(Cc2ccccc2)C(=O)C1C(c1ccncc1)C(C#N)C#N (stereo unspecified),5.2%
8,N#Cc1c(Sc2ncc(C(F)(F)F)cc2Cl)nsc1C/C=N\OCc1c(F)cccc1Cl,23.5%
9,Cc1ccccc1-c1nsc(SCC(=O)c2ccc(Cl)cc2)n1,-4.8%
10,O=C(CSc1nnc(Cc2ccccc2)o1)NC1CCCCC1,-2.8%
11,COc1ccc(CCNC(=O)c2ccc(-c3ccc([N+](=O)[O-])cc3)o2)cc1OC,38.5%
12,Oc1ccc(Cl)cc1C=Nc1ccc2c3c(cccc13)CC2,38.7%
13,O=C(Nc1nncs1)c1cccc(S(=O)(=O)N2CCc3ccccc32)c1,-12.7%
14,CCOc1cc(/C=N/NC(=O)C(=O)NCc2ccc3c(c2)OCO3)ccc1OCC(=O)N1CCOCC1,-4.3%
15,O=C(Nc1ccc2oc(-c3cccnc3)nc2c1)c1ccc(Br)o1,-16.5%
16,CC1=CS/C(=C(/C#N)C(=O)NCc2ccco2)N1c1ccccc1,4%
17,COc1ccc(C(=O)N/N=C/c2ccc(OC)c(COc3ccccc3)c2)cc1,3.5%
18,COc1cc2c(cc1OC)C(c1ccc(-c3ccc(Cl)cc3Cl)o1)=NCC2,58.8%
19,COc1cccc(/C=N/Nc2ccccc2C(=O)O)c1O,-5.1%
20,Cc1ccc(S(=O)(=O)Nc2ccccc2N2CCOCC2)cc1,-11.5%
21,C/C(=N\NC(=O)c1c(C)nc2ccccn12)c1cccc([N+](=O)[O-])c1,-11.1%
22,Nc1ncc2c(n1)-c1cc(Cl)ccc1SC2,-6.1%
23,CCOC(=S)SCc1cn2ccc(C)cc2n1,8.3%

row,Structure (SMILES),inhibition
1,CC(=O)/C(=C/c1ccccc1)C(=O)Nc1ccccc1C,35.2%
2,COc1ccc(S(=O)(=O)Nc2c(NC3CCCCC3)c3ccccc3oc2=O)cc1OC,-7.5%
3,CNC(=S)N(CCc1c(C)[nH]c2ccc(Cl)cc12)Cc1cccnc1,46.2% (active)
4,COCCN1CCn2c(nc3cc(NC(=O)c4cccs4)ccc32)C1,-28.2%
5,CCc1ccc(/C=C/c2c([N+](=O)[O-])c(=O)n(C)c(=O)n2C)cc1,22.5%
6,Oc1ccc2ccccc2c1N=Nc1nccs1,106% (active)
7,CN(c1ccccc1)S(=O)(=O)c1ccc(Cl)c(C(=O)Nc2ccc(-c3nc4ccccc4[nH]3)cc2)c1,4.8%
8,Cc1nc(N2CCN(c3ccccn3)CC2)c2c(C)c(C(=O)Nc3ccc(Cl)cc3)sc2n1,-14%
9,CCOc1ccc(N(C)c2ccc(/C=C3/SC(=S)NC3=O)cc2)cc1,43.6%
10,CCOc1ccc(OCc2ccc(C(=O)N/N=C(\C)c3ccccn3)cc2)cc1,91.6% (active)
11,O=C(CSc1ncccn1)Nc1ncc(C(F)(F)F)cc1Cl,-20.5%
12,CCSc1nnc(NC(=O)c2cccc(S(=O)(=O)N(C)c3ccccc3)c2)s1,-5.2%
13,CCOC(=O)c1cnc(N2CCN(c3ccccc3)CC2)[nH]c1=O,1.6%
14,Cc1cc(C(=O)CN2C(=O)c3ccccc3S2(=O)=O)c(C)n1-c1ccccc1,94.4% (active)
15,CCC1(C)Cc2ccccc2-c2nc3n(c(=O)c21)CCS3 (stereo unspecified),5.3%
16,CC(C)(C)N1C(=O)[C@H]2[C@@H](c3ccc(Br)cc3)N3C(=O)N(c4cccc(Br)c4)C(=O)[C@@]3(Cc3ccccc3)[C@H]2C1=O,-11.7%
17,Cc1nn(C)c(Nc2ccc(Br)cc2)c1Br,44.9% (active)
18,Cc1cc(N2CCN(c3nc(-c4ccccc4)cs3)CC2)c2ccccc2n1,-3.1%
19,Cc1cccc(C)c1OCCNC(=O)c1ccc2ccccc2n1,53.9%
20,COc1nc(NC(C)(C)C)nc(Oc2ccc(=O)n(-c3ccccc3)n2)n1,-3.3%
21,O=C(N/N=C/c1ccc([N+](=O)[O-])cc1)c1[nH]ncc1Br,-5%
22,CCN(CC)C(=O)c1ccc(-c2nnc(Nc3ccc(C(=O)N(C)C)cc3)c3ccccc23)cc1,37.7%
23,COc1cccc2c1C(CO)N1C(C#N)C3CC(C(=O)O)C(C1C2)N3C (stereo unspecified),102% (active)

row,Structure (SMILES),inhibition
1,c1ccc(-c2nc3ccccc3[nH]2)cc1,-1.5%
2,CCNC(=S)N(CCc1c(C)[nH]c2ccc(Cl)cc12)Cc1cccnc1,11.3%
3,CCOC(=O)C(=Cc1ccc(F)cc1)C(=O)OCC,31.2%
4,CCN(CC)CC(=O)NCc1cc(-c2ccc(OC)cc2)no1,-8.1%
5,O=C1N=C2N(CCN3CCCCC3)c3ccccc3N2/C1=C\c1ccc([N+](=O)[O-])o1,84.9% (active)
6,COCCCNc1ncnc2c1[nH]c1ccccc12,-16.9%
7,CCOc1cccc(/C=N/NC(=S)Nc2ccccc2[N+](=O)[O-])c1O,34.3%
8,COc1ccc(/C=C(\C#N)c2nc3ccccc3[nH]2)cc1O,12%
9,O=C(Nc1ccccc1NC(=O)c1ccc(F)cc1)c1ccc(F)cc1,5.1%
10,CCN(CC)c1nc(N)nc(N(c2ccccc2)c2ccccc2)n1,13.6%
11,COc1ccc(NC(=O)CSc2nc(N)c(NC(=O)c3cccs3)c(=O)[nH]2)cc1,-4.6%
12,COc1cccc(/C=N/N2CCN(C3c4ccccc4-c4ccccc43)CC2)c1O,-6.4%
13,CCOc1ccc(N(C(=O)/C=C/C(=O)Nc2cc(C)on2)C(C(=O)NC2CCCC2)c2ccccc2C)cc1 (stereo unspecified),52.5%
14,Cc1ccc(CN(C)C(=O)CCc2c[nH]c3ccccc23)o1,-18.4%
15,Cc1occc1C(=O)Nc1ccc2c(c1)OCCO2,-15%
16,N#Cc1ccc(Oc2ccc(-c3nc4ccccc4nc3-c3ccccc3)cc2)cc1C#N,3.3%
17,CCn1cc(Cl)c(C(=O)N2N=C(c3ccc4ccccc4c3)CC2c2ccccc2O)n1 (stereo unspecified),61.4% (active)
18,O=C(CN1CCOCC1)N/N=C/c1ccc(-c2cccc(Cl)c2Cl)o1,-9.3%
19,Cc1ccccc1CC(=O)N1CC(C)OC(C)C1 (stereo unspecified),-15.5%
20,O=C(Cn1c(C(F)(F)F)nc2ccccc21)N1CCCC1,-9.5%
21,O=C(Nc1cccc(O)c1)c1ccc([N+](=O)[O-])cc1Cl,-22.7%
22,CSc1ccc(OC2CCCCC2NS(=O)(=O)c2ccccc2)cc1 (stereo unspecified),-17%
